Screening data: PubChem, National Center for Advancing Translational Sciences (NCATS)
This is a sample that favours compounds with a hit; in the whole collection about 7.9% have one here.
HCMV inh = blocks human cytomegalovirus replication. HFF cells, HCMV-luciferase reporter, 72 h; stronger effect = lower value. activity change, negative = inhibition, % at 57.5 µM. hit rate 4.5% among 410,000; in the data active means activity change below about -60%; inconclusive means no clear call, values can overlap the other calls; inactive means above about -39%
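Two compound doses tested in HFFs infected with HCMV-luciferase, MOI 1 PFU/cell, 72 h at 37C. Lysate luminescence read with OneGlo; data normalized against buffer-only and 10uM Salinomycin inhibitor controls.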
HCV inhibitor = blocks hepatitis C virus. Potency, µM (doses to about 41.8 µM), inactives show at the top dose activity change, negative = inhibition, hits mostly inhibitors. AID 651820. hit rate 3.4% among 340,000. Huh7.5.1 HCVcc-Cre infection, luciferase reporter, 44 h; active means well fitted inhibition curve with a large enough effect; inconclusive means small, poorly fitted or top-dose-only effect, or another doubt; inactive means no such curve, though single readings can be large or run the other way; further: potency means the concentration at half of the fitted maximal effect
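1,000 cells/well; 4 h culture; + compound; + HCVcc-Cre (~0.5 moi); 44 h; luciferase substrate, RT 15 min; read 15 sec.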
Marburg entry inh = Marburg virus entry inhibition | Marburg virus pseudotyped entry inhibition, cell reporter | hit rate 1.8% among 300,000 | Potency, µM (titrated, usually from 37.8 µM), without a hit: at the highest dose activity change, negative = inhibition, usual class: inhibitors; calls by dose curve; tested in HEK293 cells; further: potency means the concentration at half of the fitted maximal effect
FMDV antiviral = foot and mouth disease virus antiviral activity; AID 1159524; Potency, µM (highest dose often 57.9 µM), for the others: at the top dose activity change, negative = inhibition, actives largely listed as inhibitors; FMDV antiviral cell-based qHTS; hit rate 1.2% among 410,000; calls by dose curve; tested in HEK293T cells; further: read-out not given here; potency means the concentration at half of the fitted maximal effect; nearly all actives have a fitted effect of over 45% in size
LASV entry inh = blocks Lassa virus binding to or entry into cells | Lassa virus pseudotype entry inhibition, cell reporter | Potency, µM (series often up to 37.9 µM), without a hit: top-dose activity change, negative = inhibition, most hits filed as inhibitors | hit rate 1.2% among 300,000 | AID 540256; calls by dose curve; tested in HEK293 cells; further: potency means the concentration at half of the fitted maximal effect; nearly all actives have a fitted effect of over 50% in size
Starred values were filed as active, the others as inactive; [ ] = remark or other dose. On the % scale 0 is the no-effect control and ±100 the full control effect.

What do the screens show for `CC(C)Cc1ccc(CN2CCCC(NC(=O)c3ccoc3)C2)cc1` (stereo not drawn)?
HCMV inh: -32.7; HCV inhibitor: inconclusive; Marburg entry inh: inconclusive; FMDV antiviral: -28.5%; LASV entry inh: inconclusive

What do the screens show for `COc1ccc(C(=O)c2ccc3oc(-c4ccc(OC)cc4)c(-c4ccc(O)cc4)c3c2)cc1`?
HCMV inh: -64.5*; HCV inhibitor: 8.91µM*; FMDV antiviral: -5.8%

What do the screens show for `Cc1ccc(C2=N/C(=C/c3cccs3)C(=O)N2Nc2ccccc2)cc1`?
HCMV inh: -5.7; HCV inhibitor: 11.2µM*; Marburg entry inh: inconclusive; FMDV antiviral: -6.6%; LASV entry inh: -20.3%

What do the screens show for `COc1ccc(-c2cnc3c(NC=O)cc(-c4ccccc4OC)cn23)cc1OC`?
HCMV inh: -79.7*; FMDV antiviral: inconclusive

What do the screens show for `COc1ccc(-c2nc3ccc(C)cn3c2Nc2ccc3c(c2)OCO3)cc1`?
HCMV inh: -106.2*; Marburg entry inh: inconclusive; FMDV antiviral: 16.6%; LASV entry inh: 20.3%[46.1 µM]

What do the screens show for `O=C(CCc1ccccc1)NC1CC(=O)N(c2cccc(F)c2)C1` (stereo not drawn)?
HCMV inh: 40.2; FMDV antiviral: -14.0%; LASV entry inh: 14.6%[46.1 µM]

What do the screens show for `CCOC(=O)N1CCN(C(=O)c2ccc3c(c2)N(C)C(=O)/C(=C\c2ccc(OCC)c(OC)c2)S3)CC1`?
HCMV inh: inconclusive; HCV inhibitor: 10µM*; Marburg entry inh: 11.2µM*; FMDV antiviral: 35.5µM*; LASV entry inh: 5.01µM*

What do the screens show for `COc1ccc(C(=O)c2c(-c3ccc(OC)cc3)oc3ccccc23)cc1`?
HCMV inh: 14.3; HCV inhibitor: -56.0%; FMDV antiviral: 0.0%

How did COc1cccc(-c2cnc3c(NC=O)cc(-c4ccc(O)c(OC)c4)cn23)c1 do in these assays?
HCMV inh: 72.1; FMDV antiviral: -22.5%

How did Cc1ccc(C(C(=O)NCc2ccccc2)N(Cc2cccs2)C(=O)c2ccc3c(c2)OCCO3)cc1 (stereo not drawn) do in these assays?
HCMV inh: -68.9*; HCV inhibitor: inconclusive; Marburg entry inh: 6.51µM*; FMDV antiviral: -13.0%; LASV entry inh: 6.51µM*

How did CCOC(=O)c1c(NC(=S)Nc2ccccc2)sc(C)c1C do in these assays?
HCMV inh: -20.9; HCV inhibitor: 1.8%; Marburg entry inh: 3.0%; LASV entry inh: -8.6%

What do the screens show for `CCNc1nc(NC(C)C)nc(N(C#N)[C@@H](C)C(=O)N(C)C)n1`?
Marburg entry inh: 6.0%

How did Cc1ccc(NC(=O)c2cc(S(=O)(=O)N3CCC(C)CC3)cn2C)cc1Cl do in these assays?
HCMV inh: inconclusive; FMDV antiviral: -22.5%; LASV entry inh: 0.2%[46.1 µM]

What do the screens show for `Cc1ccc(S(=O)(=O)NCC(c2ccco2)N2CCc3ccccc3C2)cc1` (stereo not drawn)?
HCMV inh: -14.5; HCV inhibitor: -13.0%; Marburg entry inh: inconclusive; FMDV antiviral: 65.0%; LASV entry inh: -2.0%

How did CCOC(=O)c1c(-c2ccc(F)cc2)csc1NC(=O)C1CCCO1 (stereo not drawn) do in these assays?
HCMV inh: -60.3*; HCV inhibitor: -15.7%; Marburg entry inh: -28.3%[46.1 µM]; FMDV antiviral: -27.1%; LASV entry inh: -20.5%

How did COc1cc(C2C=C(C34CC5CC(CC(C5)C3)C4)NC(=S)N2)cc(OC)c1OC (stereo not drawn) do in these assays?
HCMV inh: -28.2; HCV inhibitor: -25.0%; Marburg entry inh: inconclusive; FMDV antiviral: -1.9%; LASV entry inh: inconclusive

Results for O=S(=O)(NC1CCCC1)c1ccc(S(=O)(=O)N2CCc3ccccc32)cc1 ?
HCMV inh: -98.5*; HCV inhibitor: inconclusive; Marburg entry inh: inconclusive; FMDV antiviral: inconclusive; LASV entry inh: inconclusive

What do the screens show for `C(=Cc1c[nH]c2ccccc12)c1ccc2ccccc2n1`?
HCMV inh: -91.8*; HCV inhibitor: 5.62µM*; Marburg entry inh: 2.24µM*; FMDV antiviral: inconclusive; LASV entry inh: inconclusive

What do the screens show for `N#C/C(=N/Nc1ccc(OC(F)(F)F)cc1)C(N)=S`?
HCMV inh: -98.4*; HCV inhibitor: inconclusive; FMDV antiviral: 9.6%

Results for COc1ccc(N2CC(O)=C(c3n(C)c4ccccc4[n+]3C)C2=N)cc1 ?
HCMV inh: -81.1*; HCV inhibitor: -15.8%; Marburg entry inh: 2.9%; FMDV antiviral: -5.1%; LASV entry inh: 0.6%
